# Measured values from PubChem BioAssay AID1159580 (chemical genetic matrix, 2015).
# In all, about 5,500 compounds went through this assay and about 2,000 (36%) were called active. About 18% were inconclusive and are not listed. The list shows a part of the results. Unmarked numbers belong to inactive results. Cut-off read from the data, not from the text of the source: active = normalized growth mostly below about 0.91 (no sharp cut-off); inconclusive = no clear call, values can overlap the other calls; inactive = mostly above about 0.92.
# Assay: chemical genetic growth profiling, strain panel (AID 1159580);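 note: tested at 20 µM; growth read once vehicle control cultures reached saturation at 30 °C; 1 = growth at the plate median or of vehicle wells; lower values mean less growth of the strain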
# Settings: S. cerevisiae deletion strains, growth OD
smiles,measurement,setting,value
C[C@H]1C[C@@H](O)[C@]2(O)[C@@]13CC(=O)OC[C@@]2(C)[C@](C)(O)C(=O)C3,normalized growth,"locus YAL021C, strain ccr4, stronger effect = lower value",1.02
same,normalized growth,"locus YAL026C, strain drs2, stronger effect = lower value",1.04
same,normalized growth,"locus YAL030W, strain snc1, stronger effect = lower value",1.02
same,normalized growth,"locus YBL061C, strain skt5, stronger effect = lower value",1.02
same,normalized growth,"locus YBR009C, strain hhf1, stronger effect = lower value",1.02
same,normalized growth,"locus YBR023C, strain chs3, stronger effect = lower value",1.03
same,normalized growth,"locus YBR171W, strain sec66, stronger effect = lower value",1.03
same,normalized growth,"locus YBR231C, strain swc5, stronger effect = lower value",1.03
same,normalized growth,"locus YBR279W, strain paf1, stronger effect = lower value",1.03
same,normalized growth,"locus YCL011C, strain gbp2, stronger effect = lower value",1.02
same,normalized growth,"locus YCL016C, strain dcc1, stronger effect = lower value",1.02
same,normalized growth,"locus YCL061C, strain MRC1, stronger effect = lower value",1.02
same,normalized growth,"locus YCL069W, strain vba3, stronger effect = lower value",1.02
same,normalized growth,"locus YCR088W, strain abp1, stronger effect = lower value",1.02
same,normalized growth,"locus YDL005C, strain med2, stronger effect = lower value",1.03
same,normalized growth,"locus YDL040C, strain nat1, stronger effect = lower value",1.02
same,normalized growth,"locus YDR001C, strain nth1, stronger effect = lower value",1.02
same,normalized growth,"locus YDR069C, strain doa4, stronger effect = lower value",1.04
same,normalized growth,"locus YDR137W, strain rgp1, stronger effect = lower value",1.03
same,normalized growth,"locus YDR159W, strain sac3, stronger effect = lower value",1.05
same,normalized growth,"locus YDR195W, strain ref2",1.02
same,normalized growth,"locus YDR297W, strain sur2, stronger effect = lower value",1.03
same,normalized growth,"locus YDR334W, strain swr1, stronger effect = lower value",1.03
same,normalized growth,"locus YDR335W, strain msn5, stronger effect = lower value",1.03
same,normalized growth,"locus YDR392W, strain spt3, stronger effect = lower value",0.974
same,normalized growth,"locus YEL003W, strain gim4, stronger effect = lower value",1.04
same,normalized growth,"locus YEL037C, strain rad23, stronger effect = lower value",1.03
same,normalized growth,"locus YEL061C, strain CIN8 (second series), stronger effect = lower value",1.03
same,normalized growth,"locus YER015W, strain faa2, stronger effect = lower value",1.02
same,normalized growth,"locus YER016W, strain bim1, stronger effect = lower value",1.02
same,normalized growth,"locus YER111C, strain swi4, stronger effect = lower value",1.04
same,normalized growth,"locus YER155C, strain BEM2 (second series), stronger effect = lower value",1.05
same,normalized growth,"locus YFR010W, strain ubp6, stronger effect = lower value",1.03
same,normalized growth,"locus YGL167C, strain pmr1, stronger effect = lower value",1.02
same,normalized growth,"locus YGL173C, strain kem1, stronger effect = lower value",1.02
same,normalized growth,"locus YGL227W, strain vid30, stronger effect = lower value",1.03
same,normalized growth,"locus YGL240W, strain doc1, stronger effect = lower value",1.02
same,normalized growth,"locus YGL253W, strain hxk2, stronger effect = lower value",1.03
same,normalized growth,"locus YHR013C, strain ard1, stronger effect = lower value",1.04
same,normalized growth,"locus YHR027C, strain rpn1, stronger effect = lower value",1.02
same,normalized growth,"locus YHR030C, strain SLT2, stronger effect = lower value",1.08
same,normalized growth,"locus YHR079C, strain IRE1, stronger effect = lower value",1.05
same,normalized growth,"locus YHR142W, strain chs7, stronger effect = lower value",1.04
same,normalized growth,"locus YJL092W, strain hpr5, stronger effect = lower value",1.03
same,normalized growth,"locus YJL095W, strain BCK1 (second series), stronger effect = lower value",1.03
same,normalized growth,"locus YJL095W, strain BCK1, stronger effect = lower value",1.05
same,normalized growth,"locus YJL115W, strain asf1, stronger effect = lower value",1.05
same,normalized growth,"locus YJL129C, strain trk1, stronger effect = lower value",1.06
same,normalized growth,"locus YJL154C, strain vps35, stronger effect = lower value",1.01
same,normalized growth,"locus YJL164C, strain tpk1, stronger effect = lower value",1.02
same,normalized growth,"locus YJL166W, strain qcr8, stronger effect = lower value",1.02
same,normalized growth,"locus YJL187C, strain SWE1, stronger effect = lower value",1.02
same,normalized growth,"locus YJR066W, strain TOR1, stronger effect = lower value",0.995
same,normalized growth,"locus YKL160W, strain elf1, stronger effect = lower value",1.02
same,normalized growth,"locus YKR026C, strain gcn3, stronger effect = lower value",1
same,normalized growth,"locus YKR091W, strain srl3, stronger effect = lower value",1.02
same,normalized growth,"locus YLL001W, strain dnm1, stronger effect = lower value",1.02
same,normalized growth,"locus YLL026W, stronger effect = lower value",1.03
same,normalized growth,"locus YLL041C, strain sdh2, stronger effect = lower value",1.02
same,normalized growth,"locus YLR027C, strain aat2, stronger effect = lower value",1.02
same,normalized growth,"locus YLR113W, strain HOG1, stronger effect = lower value",1.07
same,normalized growth,"locus YLR221C, strain rsa3, stronger effect = lower value",1.03
same,normalized growth,"locus YLR258W, strain gsy2, stronger effect = lower value",1.02
same,normalized growth,"locus YLR262C, strain YPT6 (second series), stronger effect = lower value",1.03
same,normalized growth,"locus YLR320W, strain mms22, stronger effect = lower value",1.03
same,normalized growth,"locus YLR342W, strain FKS1, stronger effect = lower value",1.03
same,normalized growth,"locus YLR357W, strain rsc2, stronger effect = lower value",1.07
same,normalized growth,"locus YLR370C, strain arc18, stronger effect = lower value",1.02
same,normalized growth,"locus YLR384C, strain iki3, stronger effect = lower value",1.02
same,normalized growth,"locus YML120C, strain ndi1, stronger effect = lower value",1.01
same,normalized growth,"locus YMR058W, strain fet3, stronger effect = lower value",1.03
same,normalized growth,"locus YMR125W, strain sto1, stronger effect = lower value",1.05
same,normalized growth,"locus YMR129W, stronger effect = lower value",1.02
same,normalized growth,"locus YMR205C, strain PFK2, stronger effect = lower value",1.04
same,normalized growth,"locus YMR231W, strain pep5, stronger effect = lower value",1.03
same,normalized growth,"locus YNL071W, strain lat1, stronger effect = lower value",1.03
same,normalized growth,"locus YNL183C, strain NPR1, stronger effect = lower value",0.984
same,normalized growth,"locus YNL209W, strain ssb2, stronger effect = lower value",1.02
same,normalized growth,"locus YNL248C, strain rpa49, stronger effect = lower value",1.03
same,normalized growth,"locus YNL322C, strain KRE1 (second series), stronger effect = lower value",1.02
same,normalized growth,"locus YNR049C, strain mso1, stronger effect = lower value",1.03
same,normalized growth,"locus YOR001W, strain rrp6, stronger effect = lower value",1.03
same,normalized growth,"locus YOR070C, strain gyp1, stronger effect = lower value",1.02
same,normalized growth,"locus YOR080W, strain dia2, stronger effect = lower value",1.03
same,normalized growth,"locus YOR083W, strain WHI5, stronger effect = lower value",1.01
same,normalized growth,"locus YOR106W, strain vam3, stronger effect = lower value",1.02
same,normalized growth,"locus YOR231W, strain MKK1, stronger effect = lower value",1.06
same,normalized growth,"locus YOR265W, strain rbl2, stronger effect = lower value",1.02
same,normalized growth,"locus YOR270C, strain vph1, stronger effect = lower value",1.09
same,normalized growth,"locus YOR290C, strain snf2, stronger effect = lower value",0.993
same,normalized growth,"locus YPL051W, strain arl3, stronger effect = lower value",1.02
same,normalized growth,"locus YPL078C, strain atp4, stronger effect = lower value",1.03
same,normalized growth,"locus YPL106C, strain sse1, stronger effect = lower value",1.02
same,normalized growth,"locus YPL240C, strain hsp82, stronger effect = lower value",1.03
same,normalized growth,"locus YPL256C, strain CLN2, stronger effect = lower value",1.05
Cc1nc(-c2ccc(-c3ccc(C(=O)N4CCc5cc6c(cc54)C4(CCN(C)CC4)CO6)cc3)c(C)c2)no1,normalized growth,"locus YAL040C, strain CLN3, stronger effect = lower value",0.967
same,normalized growth,"locus YCL061C, strain MRC1 (second series), stronger effect = lower value",0.902 (active)
same,normalized growth,"locus YDR363W, strain ESC2, stronger effect = lower value",0.991
same,normalized growth,"locus YER002W, strain NOP16, stronger effect = lower value",0.991
same,normalized growth,"locus YJR075W, strain HOC1, stronger effect = lower value",0.898 (active)
same,normalized growth,"locus YMR263W, strain SAP30, stronger effect = lower value",1
same,normalized growth,"locus YNL175C, strain NOP13, stronger effect = lower value",0.964
same,normalized growth,"locus YNL197C, strain WHI3, stronger effect = lower value",0.989
same,normalized growth,"locus YNL224C, strain SQS1, stronger effect = lower value",0.961
same,normalized growth,"locus YNL322C, strain KRE1, stronger effect = lower value",0.64 (active)
same,normalized growth,"locus YOR083W, strain WHI5 (second series), stronger effect = lower value",0.677 (active)
same,normalized growth,"locus YPL055C, strain LGE1, stronger effect = lower value",1.04
same,normalized growth,"locus YPL241C, strain CIN2, stronger effect = lower value",0.907 (active)
